The full data set covers some 7,900 targets. This sample favours those with a hit. About 0.6% of all pairs of compound and target were hits. Values without a mark were called inactive.
How the values were obtained:
Experiment in all cases: log2 fold change, soluble protein after heating vs DMSO (PISA); higher = thermal stabilisation; K562 cells, 10 uM, 30 min; active = over 0.2 and 3.5 SD of the protein, either way, in both replicates (recomputed)
[1] = compound: CS(=O)(=O)c1ccc(-c2cnc(N)c(C(=O)Nc3ccccc3)n2)cc1
Procedure, shortened: (§1)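 K562 cells at 2×10^6 cells/mL were treated for 30 min with 10 μM compound, and aliquots were heated for 3 min over 48°C-58°C before pooling. Extraction used PBS with 0.5% NP-40 at 4°C, and soluble protein was the supernatant after 21,000xg for 90 min, measured by TMTpro 16plex LC-MS/MS with channel sums equalised. Thermal stability values, relative to control samples and from duplicates, are log2 fold changes.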

[2] = compound: C[C@@H](Oc1cc(-c2cnn(C3CCNCC3)c2)cnc1N)c1c(Cl)ccc(F)c1Cl [crizotinib]
Procedure, shortened: as §1

[3] = compound: C[C@@H]1COCCN1C2=NC(=NC(=C2)C3(CC3)S(=O)(=O)C)C4=C5C=CNC5=CC=C4
Procedure, shortened: as §1

[4] = compound: C[C@H](C1=CC=C(C=C1)C(=O)NC2=C3C=CNC3=NC=C2)N
Procedure, shortened: as §1

[5] = compound: C[C@H](Nc1ncnc2nc[nH]c12)c1cc2cccc(Cl)c2c(=O)n1-c1ccccc1 [duvelisib]
Procedure, shortened: as §1

[6] = compound: Cc1cc(Nc2cc(CN3CCOCC3)c3nc(C)c(Cc4ccc(Cl)cc4F)n3n2)n[nH]1 [gandotinib]
Procedure, shortened: as §1

[7] = compound: Cc1cc(Nc2cc(N3CCN(C)CC3)nc(Sc3ccc(NC(=O)C4CC4)cc3)n2)n[nH]1 [tozasertib]
Procedure, shortened: as §1

[8] = compound: Cc1cc(SCc2sc(-c3ccc(C(F)(F)F)cc3)nc2C)ccc1OCC(=O)O
Procedure, shortened: as §1

[9] = compound: Cc1ccc(-n2nc(C(C)(C)C)cc2NC(=O)Nc2ccc(OCCN3CCOCC3)c3ccccc23)cc1 [doramapimod]
Procedure, shortened: as §1

[10] = compound: Cc1ccc(C(=O)N(CCCN)[C@@H](c2nc3cc(Cl)ccc3c(=O)n2Cc2ccccc2)C(C)C)cc1 [ispinesib]
Procedure, shortened: as §1

[11] = compound: Cc1ccc(NC(=O)c2ccc(CN3CC[C@H](N(C)C)C3)c(C(F)(F)F)c2)cc1Nc1nccc(-c2cncnc2)n1 [bafetinib]
Procedure, shortened: as §1

[12] = compound: Cc1cccc(CC(=O)N2CCc3c2ccc(-c2cn(C)c4ncnc(N)c24)c3F)n1
Procedure, shortened: as §1

[13] = compound: Cc1cn(-c2cc(NC(=O)c3ccc(C)c(Nc4nccc(-c5cccnc5)n4)c3)cc(C(F)(F)F)c2)cn1 [nilotinib]
Procedure, shortened: as §1

[14] = compound: Cc1nc(Nc2n[nH]c3c2CN(C(=O)N[C@H](CN(C)C)c2ccccc2)C3(C)C)c2sccc2n1
Procedure, shortened: as §1

[15] = compound: Cc1nc(Nc2ncc(C(=O)Nc3c(C)cccc3Cl)s2)cc(N2CCN(CCO)CC2)n1 [dasatinib]
Procedure, shortened: as §1

[16] = compound: Cc1ncc(-c2ccnc(Nc3ccc(S(C)(=O)=O)cc3)n2)n1C(C)C
Procedure, shortened: as §1

[17] = compound: Cn1cc(-c2ccc3c(c2)CCN3C(=O)Cc2cccc(C(F)(F)F)c2)c2c(N)ncnc21
Procedure, shortened: as §1

[18] = compound: Cn1cc(-c2ccc3nnc(C(F)(F)c4ccc5ncccc5c4)n3n2)cn1
Procedure, shortened: as §1

[19] = compound: Cn1cncc1[C@@](N)(c1ccc(Cl)cc1)c1ccc2c(c1)c(-c1cccc(Cl)c1)cc(=O)n2C [tipifarnib]
Procedure, shortened: as §1

[20] = compound: FC(F)(F)c1ccc(/C=C/c2nc(COc3ccc(CCCCn4ccnn4)cc3)co2)cc1 [mubritinib]
Procedure, shortened: as §1

UniProt Q9UQ35, sequence (Q9UQ35 whole entry, looked up): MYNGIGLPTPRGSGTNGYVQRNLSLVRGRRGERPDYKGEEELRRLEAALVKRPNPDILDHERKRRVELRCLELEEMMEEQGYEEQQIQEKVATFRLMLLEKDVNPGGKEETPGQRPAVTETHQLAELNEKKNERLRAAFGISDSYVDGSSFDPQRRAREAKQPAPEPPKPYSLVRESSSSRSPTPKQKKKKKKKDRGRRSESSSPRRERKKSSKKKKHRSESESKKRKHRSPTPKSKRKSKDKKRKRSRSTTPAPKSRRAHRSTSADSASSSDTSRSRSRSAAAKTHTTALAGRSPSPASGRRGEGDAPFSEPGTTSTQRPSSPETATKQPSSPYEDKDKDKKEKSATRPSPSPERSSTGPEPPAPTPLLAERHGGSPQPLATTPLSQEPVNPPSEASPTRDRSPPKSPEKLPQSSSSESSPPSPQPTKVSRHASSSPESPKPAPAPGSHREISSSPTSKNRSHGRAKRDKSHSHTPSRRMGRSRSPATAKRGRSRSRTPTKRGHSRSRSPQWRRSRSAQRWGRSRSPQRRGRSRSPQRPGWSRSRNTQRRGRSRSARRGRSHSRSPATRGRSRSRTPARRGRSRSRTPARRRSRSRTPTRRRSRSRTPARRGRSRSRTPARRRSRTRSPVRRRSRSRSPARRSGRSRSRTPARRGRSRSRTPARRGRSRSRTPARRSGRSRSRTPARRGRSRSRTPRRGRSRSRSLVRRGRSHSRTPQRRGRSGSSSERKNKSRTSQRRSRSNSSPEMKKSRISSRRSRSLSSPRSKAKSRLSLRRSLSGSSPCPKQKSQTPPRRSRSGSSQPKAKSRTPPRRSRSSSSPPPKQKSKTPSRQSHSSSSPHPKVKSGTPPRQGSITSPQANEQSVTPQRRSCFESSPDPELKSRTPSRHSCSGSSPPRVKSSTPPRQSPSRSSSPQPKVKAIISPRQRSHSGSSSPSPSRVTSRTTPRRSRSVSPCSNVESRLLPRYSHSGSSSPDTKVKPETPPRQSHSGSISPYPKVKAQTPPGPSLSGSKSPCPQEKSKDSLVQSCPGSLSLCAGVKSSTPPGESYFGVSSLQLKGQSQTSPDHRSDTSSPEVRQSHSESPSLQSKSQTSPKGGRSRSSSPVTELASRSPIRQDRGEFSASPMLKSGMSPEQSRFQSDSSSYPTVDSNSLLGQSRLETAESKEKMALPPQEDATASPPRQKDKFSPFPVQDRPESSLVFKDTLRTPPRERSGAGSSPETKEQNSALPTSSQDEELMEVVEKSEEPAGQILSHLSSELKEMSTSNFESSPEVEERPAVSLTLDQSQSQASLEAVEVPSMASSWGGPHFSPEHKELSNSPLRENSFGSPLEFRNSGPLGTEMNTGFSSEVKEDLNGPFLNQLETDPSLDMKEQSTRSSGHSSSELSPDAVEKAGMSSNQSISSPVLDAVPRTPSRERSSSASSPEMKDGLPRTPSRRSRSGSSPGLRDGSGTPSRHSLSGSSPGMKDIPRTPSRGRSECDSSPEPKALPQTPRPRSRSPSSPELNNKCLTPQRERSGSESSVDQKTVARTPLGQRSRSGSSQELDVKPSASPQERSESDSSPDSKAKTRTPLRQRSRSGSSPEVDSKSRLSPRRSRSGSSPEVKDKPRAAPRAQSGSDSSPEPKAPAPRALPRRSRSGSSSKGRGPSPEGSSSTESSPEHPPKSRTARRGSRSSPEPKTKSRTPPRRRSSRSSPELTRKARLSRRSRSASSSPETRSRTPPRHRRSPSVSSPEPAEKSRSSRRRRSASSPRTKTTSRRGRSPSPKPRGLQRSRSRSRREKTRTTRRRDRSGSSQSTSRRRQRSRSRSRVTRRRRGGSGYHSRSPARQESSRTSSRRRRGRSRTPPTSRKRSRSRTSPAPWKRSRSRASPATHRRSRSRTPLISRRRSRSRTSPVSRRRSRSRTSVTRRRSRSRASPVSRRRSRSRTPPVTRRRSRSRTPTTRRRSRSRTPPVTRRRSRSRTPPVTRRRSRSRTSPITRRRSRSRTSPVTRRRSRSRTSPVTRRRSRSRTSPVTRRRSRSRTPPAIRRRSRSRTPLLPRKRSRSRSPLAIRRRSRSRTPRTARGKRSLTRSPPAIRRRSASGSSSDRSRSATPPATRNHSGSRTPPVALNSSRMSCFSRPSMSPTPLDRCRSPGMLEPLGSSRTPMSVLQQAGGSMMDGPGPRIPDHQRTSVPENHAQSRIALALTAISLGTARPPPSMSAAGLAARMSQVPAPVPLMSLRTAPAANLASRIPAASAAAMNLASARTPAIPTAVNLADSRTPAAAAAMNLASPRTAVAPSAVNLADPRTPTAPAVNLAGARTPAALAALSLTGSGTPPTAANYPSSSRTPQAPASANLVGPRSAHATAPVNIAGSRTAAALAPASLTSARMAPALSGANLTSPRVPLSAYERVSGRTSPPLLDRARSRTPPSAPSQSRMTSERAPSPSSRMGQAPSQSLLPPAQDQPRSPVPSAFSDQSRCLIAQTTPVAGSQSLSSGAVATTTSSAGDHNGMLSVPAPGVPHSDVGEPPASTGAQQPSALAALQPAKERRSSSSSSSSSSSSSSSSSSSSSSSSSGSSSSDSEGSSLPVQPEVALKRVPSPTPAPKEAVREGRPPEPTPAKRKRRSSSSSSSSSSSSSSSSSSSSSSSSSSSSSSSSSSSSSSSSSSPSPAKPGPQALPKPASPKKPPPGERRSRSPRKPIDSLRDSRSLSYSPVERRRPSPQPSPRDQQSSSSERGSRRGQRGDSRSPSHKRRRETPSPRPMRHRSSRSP
UniProt Q13043, sequence (Q13043 whole entry, looked up): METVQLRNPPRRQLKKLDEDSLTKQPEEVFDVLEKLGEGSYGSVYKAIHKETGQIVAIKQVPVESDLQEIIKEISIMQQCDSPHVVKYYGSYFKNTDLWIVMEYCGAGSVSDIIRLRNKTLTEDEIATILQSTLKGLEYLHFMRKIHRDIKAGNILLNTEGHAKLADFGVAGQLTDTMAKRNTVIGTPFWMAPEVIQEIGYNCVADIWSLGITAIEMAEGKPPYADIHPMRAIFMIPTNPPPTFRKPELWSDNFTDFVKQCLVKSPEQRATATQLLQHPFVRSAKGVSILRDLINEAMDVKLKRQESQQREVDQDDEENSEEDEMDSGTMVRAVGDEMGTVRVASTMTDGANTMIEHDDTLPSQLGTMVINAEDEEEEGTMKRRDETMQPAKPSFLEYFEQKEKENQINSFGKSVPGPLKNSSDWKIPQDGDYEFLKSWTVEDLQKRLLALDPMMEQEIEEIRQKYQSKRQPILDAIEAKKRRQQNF
UniProt Q15833, sequence (Q15833 whole entry, looked up): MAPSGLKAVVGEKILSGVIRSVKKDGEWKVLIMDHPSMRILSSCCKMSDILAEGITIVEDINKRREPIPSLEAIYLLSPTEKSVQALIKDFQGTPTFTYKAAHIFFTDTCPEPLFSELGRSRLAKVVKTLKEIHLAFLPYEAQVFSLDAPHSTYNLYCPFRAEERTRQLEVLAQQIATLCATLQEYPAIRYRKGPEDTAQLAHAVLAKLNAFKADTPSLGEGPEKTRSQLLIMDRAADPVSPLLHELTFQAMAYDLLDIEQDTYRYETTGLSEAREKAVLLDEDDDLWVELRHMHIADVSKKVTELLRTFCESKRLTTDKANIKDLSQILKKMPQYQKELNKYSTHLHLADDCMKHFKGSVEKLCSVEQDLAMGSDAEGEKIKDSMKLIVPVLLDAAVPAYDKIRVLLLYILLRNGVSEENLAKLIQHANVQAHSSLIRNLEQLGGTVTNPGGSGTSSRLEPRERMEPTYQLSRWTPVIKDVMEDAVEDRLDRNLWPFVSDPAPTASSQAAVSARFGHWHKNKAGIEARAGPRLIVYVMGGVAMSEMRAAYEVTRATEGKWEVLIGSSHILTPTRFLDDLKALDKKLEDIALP
UniProt O15198, sequence (O15198 whole entry, looked up): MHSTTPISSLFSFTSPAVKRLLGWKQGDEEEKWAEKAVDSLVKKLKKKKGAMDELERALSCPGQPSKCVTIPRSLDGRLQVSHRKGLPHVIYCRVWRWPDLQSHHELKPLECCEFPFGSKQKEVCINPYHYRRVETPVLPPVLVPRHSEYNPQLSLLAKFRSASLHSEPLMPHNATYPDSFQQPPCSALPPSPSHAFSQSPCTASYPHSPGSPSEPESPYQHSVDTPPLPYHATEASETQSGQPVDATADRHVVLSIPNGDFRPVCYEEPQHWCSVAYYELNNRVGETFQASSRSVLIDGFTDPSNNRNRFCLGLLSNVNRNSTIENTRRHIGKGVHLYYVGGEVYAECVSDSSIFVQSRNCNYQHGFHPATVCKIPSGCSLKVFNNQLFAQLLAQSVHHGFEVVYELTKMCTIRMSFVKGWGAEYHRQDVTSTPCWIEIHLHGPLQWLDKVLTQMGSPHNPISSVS
UniProt Q9NQZ5, sequence (Q9NQZ5 whole entry, looked up): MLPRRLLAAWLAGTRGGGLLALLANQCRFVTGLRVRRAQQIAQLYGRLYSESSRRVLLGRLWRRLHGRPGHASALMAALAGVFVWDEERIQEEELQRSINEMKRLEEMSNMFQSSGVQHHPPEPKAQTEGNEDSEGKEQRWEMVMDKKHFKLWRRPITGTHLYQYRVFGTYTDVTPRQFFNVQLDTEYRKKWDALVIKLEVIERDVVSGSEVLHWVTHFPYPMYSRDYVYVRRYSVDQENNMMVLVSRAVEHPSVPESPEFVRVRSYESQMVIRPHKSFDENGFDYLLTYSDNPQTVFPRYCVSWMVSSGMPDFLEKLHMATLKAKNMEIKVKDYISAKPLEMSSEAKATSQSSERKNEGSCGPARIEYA
UniProt Q9H5Q4, sequence (Q9H5Q4 whole entry, looked up): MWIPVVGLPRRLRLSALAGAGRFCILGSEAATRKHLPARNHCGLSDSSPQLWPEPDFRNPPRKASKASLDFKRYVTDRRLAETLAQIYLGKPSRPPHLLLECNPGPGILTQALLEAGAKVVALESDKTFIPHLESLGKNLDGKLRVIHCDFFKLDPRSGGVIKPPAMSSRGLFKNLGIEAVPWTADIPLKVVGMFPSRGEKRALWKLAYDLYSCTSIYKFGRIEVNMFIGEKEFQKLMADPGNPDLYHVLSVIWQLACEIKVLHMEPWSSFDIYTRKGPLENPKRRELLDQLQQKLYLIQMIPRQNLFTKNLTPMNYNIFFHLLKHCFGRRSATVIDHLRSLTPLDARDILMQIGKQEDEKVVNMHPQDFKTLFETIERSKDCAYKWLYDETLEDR

| Target | log2 fold change [1] | log2 fold change [2] | log2 fold change [3] | log2 fold change [4] | log2 fold change [5] | log2 fold change [6] | log2 fold change [7] | log2 fold change [8] | log2 fold change [9] | log2 fold change [10] | log2 fold change [11] | log2 fold change [12] | log2 fold change [13] | log2 fold change [14] | log2 fold change [15] | log2 fold change [16] | log2 fold change [17] | log2 fold change [18] | log2 fold change [19] | log2 fold change [20] |
| --- | --- | --- | --- | --- | --- | --- | --- | --- | --- | --- | --- | --- | --- | --- | --- | --- | --- | --- | --- | --- |
| STK4 (UniProt Q13043) | 0.009 | -0.01 | 0.032 | 0.036 | 0.068 | 0.043 | -0.021 | -0.004 | -0.008 | -0.03 | -0.053 | -0.027 | -0.003 | 0.143 | -0.052 | -0.016 | 0.005 | 0 | 0.039 | -0.028 |
| SSR4 (UniProt P51571) | -0.004 | 0.001 | 0.081 | -0.054 | 0.06 | -0.055 | 0.029 | 0.033 | -0.019 | -0.045 | -0.011 | -0.057 | -0.001 | 0.021 | -0.028 | -0.005 | 0.067 | 0.026 | -0.063 | 0.003 |
| SRSF7 (UniProt Q16629) | -0.096 | 0.008 | -0.311 | 0.045 | -0.093 | 0.319 | -0.005 | -0.025 | 0.073 | -0.089 | 0.073 | -0.055 | 0.156 | -0.642 (active) | 0.171 | 0.044 | -0.177 | -0.126 | 0.181 | -0.128 |
| SRRM2 (UniProt Q9UQ35) | -0.048 | -0.246 | 0.021 | -0.255 | -0.044 | -0.13 | 0.013 | 0.012 | 0.044 | -0.131 | 0.068 | 0.044 | 0.02 | -0.936 (active) | 0.079 | -0.261 | 0.048 | 0.022 | 0.077 | 0.035 |
| STARD7 (UniProt Q9NQZ5) | 0.023 | -0.051 | 0.045 | -0.114 | 0.034 | -0.168 | -0.024 | 0.023 | 0.021 | -0.01 | -0.043 | 0.109 | -0.057 | 0.081 | -0.035 | 0.094 | 0.021 | -0.007 | -0.026 | 0.032 |
| TIPRL (UniProt O75663) | 0.065 | -0.167 | 0.143 | -0.023 | -0.016 | -0.159 | -0.011 | 0.065 | -0.034 | -0.055 | -0.052 | 0.066 | -0.022 | -0.025 | -0.103 | -0.035 | 0.032 | 0.048 | -0.16 | 0.098 |
| SORT1 (UniProt Q99523) | 0.007 | -0.742 (active) | -0.019 | -0.051 | 0.023 | -0.069 | -0.001 | -0.066 | -0.042 | -0.032 | -0.494 (active) | -0.011 | 0.041 | -0.023 | 0.02 | -0.122 | 0.018 | -0.026 | 0.076 | 0.045 |
| TERF2IP (UniProt Q9NYB0) | -0.021 | 0.085 | -0.072 | -0.099 | 0.016 | 0.028 | 0.108 | 0.005 | -0.019 | 0.044 | -0.051 | -0.008 | -0.006 | -0.163 | -0.028 | -0.128 | -0.078 | -0.033 | 0.074 | -0.014 |
| SPAG9 (UniProt O60271) | 0.046 | -0.056 | -0.002 | 0.065 | -0.017 | -0.034 | 0.049 | 0.012 | 0.023 | -0.188 | -0.056 | -0.014 | -0.039 | -0.074 | -0.076 | 0.015 | -0.018 | 0.012 | -0.005 | 0.054 |
| STRN (UniProt O43815) | 0.016 | 0.068 | -0.004 | -0.125 | 0.046 | -0.048 | 0.048 | 0.076 | -0.018 | 0.198 | -0.016 | 0.063 | 0.014 | 0.048 | -0.068 | -0.008 | 0.022 | -0.064 | 0 | 0.021 |
| STK38 (UniProt Q15208) | 0.081 | -0.087 | 0.089 | -0.031 | 0.052 | -0.024 | 0.065 | 0.072 | -0.011 | 0.026 | 0.054 | 0 | -0.105 | -0.343 (active) | -0.136 | 0.009 | 0.035 | 0.008 | -0.079 | -0.083 |
| TFB2M (UniProt Q9H5Q4) | -0.013 | -0.06 | 0.096 | 0.025 | 0.049 | -0.19 | 0.013 | 0.033 | -0.024 | -0.044 | -0.046 | 0.008 | -0.043 | -0.024 | -0.099 | 0.009 | 0.012 | -0.004 | -0.132 | -0.039 |
| THYN1 (UniProt Q9P016) | -0.015 | 0.061 | 0.001 | 0.011 | 0.071 | 0.021 | -0.024 | 0.087 | -0.036 | -0.002 | 0.009 | -0.028 | -0.021 | 0.044 | -0.097 | -0.009 | -0.015 | 0.013 | -0.036 | 0.031 |
| SPCS2 (UniProt Q15005) | 0.032 | 0.001 | 0.02 | -0.036 | 0.035 | -0.007 | -0.015 | -0.013 | 0.047 | 0.085 | -0.057 | 0.003 | 0.014 | -0.034 | 0 | 0 | 0.053 | 0.025 | -0.035 | 0.037 |
| SMAD9 (UniProt O15198) | 0.016 | 0.019 | 0.068 | 0.037 | 0.014 | -0.197 | -0.069 | 0.074 | -0.013 | -0.169 | -0.102 | -0.226 | -0.113 | 0.004 | -0.077 | -0.114 | 0.058 | 0.015 | -0.069 | -0.067 |
| STXBP2 isoform 3 (UniProt Q15833) | 0.049 | -0.301 | 0.022 | 0.039 | 0.019 | -0.03 | 0.03 | 0.17 | 0.152 | -0.306 | 0.088 | 0.096 | -0.099 | -0.147 | -0.131 | -0.014 | 0.073 | 0.086 | -0.086 | 0.164 |

— the supplement of paper PMC10849652
